# Data from PubChem BioAssay.
# Unmarked numbers belong to inactive results. For some of these results: Results with a measured potency or affinity are listed apart. Activity calls are given as the source filed them. Unless noted, how the calls were made is not given here.
# Key:
# [1] = antimalarial activity against Dd2 strain (AID 2302;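 active means growth inhibition above 50% at the single 2 µM test dose, taken to imply half-maximal potency below 2 µM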;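 further: 0% = DMSO untreated growth and 100% = chloroquine plus artemisinin killed control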); details: P. falciparum Dd2 in RBCs, LDH growth readout, 72 h; at 2 µM; active compounds read high
# [2] = human hepatoma cell viability loss – ATP luminescence, cytotoxicity control for P. falciparum antimalarial project, primary screen (AID 2303;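 active means inhibition above 50%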;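 further: 0% = DMSO wells and 100% = digitonin-killed cells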); details: HepG2 viability, 24-48 h, at 10 µM, active compounds read high
# [3] = biological target: L-lactate dehydrogenase (Plasmodium falciparum (isolate CDC / Honduras)) (UniProt Q27743); assay: PfLDH activity inhibition – cell lysate, 3D7 strain, counter-screen for P. falciparum growth inhibition project (AID 2304);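 further: 0% = vehicle and 100% = reference inhibitor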; details: P. falciparum 3D7 crude extract, LDH APAD/NBT absorbance; at 2 µM; active compounds read high
# Sequence of L-lactate dehydrogenase (Plasmodium falciparum (isolate CDC / Honduras)) (Q27743 whole entry, looked up): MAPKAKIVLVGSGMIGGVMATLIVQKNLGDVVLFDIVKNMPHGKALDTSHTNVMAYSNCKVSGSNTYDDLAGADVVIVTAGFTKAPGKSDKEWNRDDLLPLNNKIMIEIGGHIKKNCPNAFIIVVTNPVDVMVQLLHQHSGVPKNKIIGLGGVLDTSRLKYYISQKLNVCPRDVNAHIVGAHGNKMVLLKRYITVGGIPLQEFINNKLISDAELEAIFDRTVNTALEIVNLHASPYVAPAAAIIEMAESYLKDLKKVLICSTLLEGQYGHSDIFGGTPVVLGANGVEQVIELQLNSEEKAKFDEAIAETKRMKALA
# [4] = inhibition of 3D7 malaria parasite growth – strain 3D7 (AID 2306);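 further: 0% = DMSO wells and 100% = chloroquine plus artemisinin control wells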; details: P. falciparum 3D7 erythrocytic growth, LDH absorbance, 72 h; at 2 µM; active compounds read high
# [5] = biological target: Calcium-dependent protein kinase 1 (Plasmodium falciparum (isolate 3D7)) (UniProt P62344); assay: PfCDPK1 kinase inhibitors, biochemical, TCAMS library (AID 1159585; cut-off not given, nearly all actives have IC50 up to about 0.98 µM;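 further: inhibitors leave more ATP so luminescence rises with inhibition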); details: recombinant PfCDPK1, Kinase-Glo ATP depletion luminescence
# Sequence of Calcium-dependent protein kinase 1 (Plasmodium falciparum (isolate 3D7)) (P62344 whole entry, looked up): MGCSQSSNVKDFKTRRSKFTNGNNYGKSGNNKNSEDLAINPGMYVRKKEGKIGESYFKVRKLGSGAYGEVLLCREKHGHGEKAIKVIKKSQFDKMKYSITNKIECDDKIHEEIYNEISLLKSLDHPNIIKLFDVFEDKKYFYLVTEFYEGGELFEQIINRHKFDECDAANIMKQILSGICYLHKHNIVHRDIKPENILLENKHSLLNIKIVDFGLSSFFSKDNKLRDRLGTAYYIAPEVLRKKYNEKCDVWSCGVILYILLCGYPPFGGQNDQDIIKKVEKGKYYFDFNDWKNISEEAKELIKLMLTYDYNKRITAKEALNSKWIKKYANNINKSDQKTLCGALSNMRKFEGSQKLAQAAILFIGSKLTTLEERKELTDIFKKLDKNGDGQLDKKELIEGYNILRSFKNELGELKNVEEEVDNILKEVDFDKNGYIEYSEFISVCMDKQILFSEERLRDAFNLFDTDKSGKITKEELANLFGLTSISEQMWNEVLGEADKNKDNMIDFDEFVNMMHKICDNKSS
# [6] = biological target: Plasmodium falciparum protein kinase 6 (PK6, PF3D7_1337100) (UniProt Q8IDW1); assay: PfPK6 kinase inhibitors, biochemical, TCAMS library (AID 1159586); details: recombinant PfPK6, Kinase-Glo ATP depletion luminescence
# Sequence of Plasmodium falciparum protein kinase 6 (PK6, PF3D7_1337100) (Q8IDW1 1-305): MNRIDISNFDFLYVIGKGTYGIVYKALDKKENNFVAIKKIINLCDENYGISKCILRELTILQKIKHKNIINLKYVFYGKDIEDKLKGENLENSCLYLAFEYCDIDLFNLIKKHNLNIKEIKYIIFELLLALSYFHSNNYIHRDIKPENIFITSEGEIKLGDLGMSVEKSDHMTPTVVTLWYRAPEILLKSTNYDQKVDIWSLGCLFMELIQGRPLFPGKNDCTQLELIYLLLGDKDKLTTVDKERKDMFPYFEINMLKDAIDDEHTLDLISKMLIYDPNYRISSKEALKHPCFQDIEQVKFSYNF
# [7] = biological target: Protein kinase 7 (PK7), Plasmodium falciparum 3D7 (PF3D7_0213400) (UniProt Q7YTF7); assay: inhibition of Plasmodium PK7 catalytic activity – biochemical, TCAMS antimalarial set, Kinase-Glo luminescence (AID 1159587); details: recombinant PfPK7, Kinase-Glo ATP depletion luminescence
# Sequence of Protein kinase 7 (PK7), Plasmodium falciparum 3D7 (PF3D7_0213400) (Q7YTF7 1-343): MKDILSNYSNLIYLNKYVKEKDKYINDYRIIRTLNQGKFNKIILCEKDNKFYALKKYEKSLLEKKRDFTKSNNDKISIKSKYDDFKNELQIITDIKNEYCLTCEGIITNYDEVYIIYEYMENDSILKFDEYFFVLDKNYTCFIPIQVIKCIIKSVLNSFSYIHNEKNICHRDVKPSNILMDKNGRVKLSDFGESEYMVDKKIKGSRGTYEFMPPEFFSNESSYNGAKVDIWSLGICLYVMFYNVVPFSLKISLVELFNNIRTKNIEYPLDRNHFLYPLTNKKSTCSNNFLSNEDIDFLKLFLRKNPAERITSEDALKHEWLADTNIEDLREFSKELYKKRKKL
# [8] = biological target: Calcium-dependent protein kinase 4 (Plasmodium falciparum (isolate 3D7)) (UniProt Q8IBS5); assay: PfCDPK4 kinase inhibitors, biochemical, TCAMS library (AID 1159588; cut-off not given, nearly all actives have IC50 up to about 0.91 µM); details: recombinant PfCDPK4, Kinase-Glo ATP depletion luminescence
# Sequence of Calcium-dependent protein kinase 4 (Plasmodium falciparum (isolate 3D7)) (Q8IBS5 whole entry, looked up): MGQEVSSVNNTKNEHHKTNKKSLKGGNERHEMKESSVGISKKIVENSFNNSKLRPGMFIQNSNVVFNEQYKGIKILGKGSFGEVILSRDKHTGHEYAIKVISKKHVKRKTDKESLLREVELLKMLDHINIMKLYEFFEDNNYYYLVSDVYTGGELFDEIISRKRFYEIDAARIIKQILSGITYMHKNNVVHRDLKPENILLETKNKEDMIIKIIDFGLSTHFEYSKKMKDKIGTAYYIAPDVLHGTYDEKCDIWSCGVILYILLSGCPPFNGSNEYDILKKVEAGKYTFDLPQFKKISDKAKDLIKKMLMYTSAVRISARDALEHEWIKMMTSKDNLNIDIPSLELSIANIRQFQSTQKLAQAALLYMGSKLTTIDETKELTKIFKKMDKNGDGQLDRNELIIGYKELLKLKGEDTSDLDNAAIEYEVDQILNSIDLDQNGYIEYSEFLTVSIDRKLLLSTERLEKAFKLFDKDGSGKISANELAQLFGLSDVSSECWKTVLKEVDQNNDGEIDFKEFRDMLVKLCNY
Compound,growth inhibition [1],inhibition [2],inhibition [3],growth inhibition [4],outcome [5],outcome [6],outcome [7],outcome [8]
Cc1nc(NCc2ccccc2)cc(NCC(O)c2ccc(O)cc2)n1 (stereo not given),10%,5%,-2%,85% (active),inactive,inactive,inactive,inactive
Cc1cc2nc(-c3ccc(OCC(=O)NCc4cccc(C(F)(F)F)c4)cc3)[nH]c2cc1C,1%,4%,-4%,94% (active),inactive,inactive,inactive,inactive
CCOC(=O)C(C)(C)Oc1ccc(CN(Cc2ccc(CC(C)C)cc2)C(=O)Nc2ccc(F)cc2F)c(OC)c1,96% (active),5%,-8%,97% (active),inactive,inactive,inactive,inactive
N#Cc1cccc(Nc2nccc(NCC(O)c3ccccc3C(F)(F)F)n2)c1 (stereo not given),39%,36%,3%,98% (active),inactive,inactive,inactive,inactive
CC1(C)N=C(N)N=C(N)N1OCOc1cc(Cl)c(Cl)cc1Cl,98% (active),66% (active),-3%,96% (active),inactive,inactive,inactive,inactive
CCc1ccc(NC(=O)C=NN=C(N)N)cc1,3%,13%,-2%,100% (active),inactive,inactive,inactive,inactive
Cc1nnsc1C(=O)Nc1cccc(-c2cccc(-c3nc4ccc(C(F)(F)F)cc4[nH]3)c2)c1,100% (active),70% (active),1%,101% (active),inactive,inactive,inactive,inactive
CCN1CCN(c2ccc(Nc3c4ccccc4nc4ccccc34)cc2)CC1,100% (active),24%,-2%,99% (active),inactive,inactive,inactive,inactive
CC(C)c1ccc(NC(=O)c2ccc(CN3CCCN(CC4CCCCC4)CC3)cc2)cc1,34%,50% (active),6%,90% (active),inactive,inactive,inactive,inactive
O=C(Nc1cccc(OC2CCN(Cc3ccccc3)CC2)c1)c1ccc(Cl)c(Cl)c1,45%,16%,-4%,101% (active),inactive,inactive,inactive,inactive
O=C(NC1c2ccccc2Oc2ccccc21)c1ccccc1O,-3%,-3%,-1%,95% (active),inactive,inactive,inactive,inactive
CCOc1cc(Cc2cnc(N)nc2N)cc(OCC)c1OCC,0%,-1%,5%,97% (active),inactive,inactive,inactive,inactive
Nc1nccc2ccc(OC3CCCCC3)cc12,41%,24%,-4%,98% (active),inactive,inactive,inactive,inactive
CCOC(=O)c1c(NC(NC(=O)c2ccc(C(C)(C)C)cc2)C(Cl)(Cl)Cl)sc2c1CCCC2 (stereo not given),94% (active),1%,-3%,98% (active),inactive,inactive,inactive,inactive
Cn1nc(C(F)(F)F)c(-c2ccc(F)cc2)c1NC(=O)Nc1ccccc1,99% (active),3%,6%,101% (active),inactive,inactive,inactive,inactive
CC(C)C(=O)ONC1=NC(C)(C)N(OCCCOc2cc(Cl)c(Cl)cc2Cl)C(NOC(=O)C(C)C)=N1,93% (active),64% (active),-9%,92% (active),inactive,inactive,inactive,inactive
NC1(C(=O)O)Cc2ccc(Cl)cc2C1 (stereo not given),1%,0%,-3%,93% (active),inactive,inactive,inactive,inactive
FC(F)(F)c1ccc(N2CCCN(Cc3cccc(-c4ccccc4CNCc4ccc5c(c4)OCO5)c3)CC2)nc1,11%,23%,3%,87% (active),inactive,inactive,inactive,inactive
CC(C)c1ccc(NC(=O)c2ccc(C(=O)NC3CCN(CC4CCCCC4)C3)cc2)cc1 (stereo not given),26%,35%,3%,93% (active),inactive,inactive,inactive,inactive
NC(=O)c1ccc(NCC(=O)Nc2cccc(-c3cccc(-c4nc5ccc(F)cc5[nH]4)c3)c2)cc1,32%,15%,-3%,97% (active),inactive,inactive,inactive,inactive
